From PubChem BioAssay (EPA / NIEHS) come the findings set out here.

Assay [1] in a line: ATG_XTT_Cytotoxicity: Cytotoxicity Assessment in the Attagene TRANS-FACTORIAL HepG2 Assay (AID 2283584).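 As to AC50: cells exposed to compound for 24 h before reading; active means loss of viability signal versus DMSO baseline.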 In a few lines: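 Viability endpoint from XTT after 24 h chemical exposure of reporter-transfected human HepG2 liver cells; signal loss fitted relative to DMSO negative control.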
Assay [2] can be described thus: TOX21_p53_BLA_p2_viability: Viability Assessment in the Tox21 HCT-116 p53 Agonism Beta-lactamase Assay, Phase 2 (AID 2283591).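 Also: compound exposure lasted 16 h at 37 °C; actives lower the ATP signal meaning cytotoxicity.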 In outline: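 HCT116 p53-bla cells, 4000/well, dosed after 5 h plating (217-fold dilution of DMSO stocks) and incubated 16 h at 37C. Viability taken as cellular ATP by CellTiter-Glo luminescence after 30 min RT; signal loss marks cytotoxicity.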

For assay [3], the target named is Cellular tumor antigen p53 (Homo sapiens) (UniProt P04637). As to the kind of experiment: TOX21_p53_BLA_p2_ratio: Tox21 HCT-116 p53 Agonism Beta-lactamase Assay, Ratio, Phase 2 (AID 2283592). In a few lines: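 Gain-of-signal p53 agonism was scored from the beta-lactamase FRET ratio (460/530 nm, 405 nm excitation) in HCT116 cells treated 16 h at 37C, 5% CO2, with DMSO serving as negative control and baseline.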

Assay [4] in a line: TOX21_p53_BLA_p3_viability: Viability Assessment in the Tox21 HCT-116 p53 Agonism Beta-lactamase Assay, Phase 3 (AID 2283593).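 Also: cells exposed to compound for 16 h before reading.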 In outline: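 HCT116 cells, 4000/well, dosed 5 h after plating by pin transfer (217-fold dilution from DMSO stock) and incubated 16 h at 37C, 5% CO2. Viability read as ATP luminescence with CellTiter-Glo after 30 min at room temperature.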
Assay [5] has as its target Cellular tumor antigen p53 (Homo sapiens) (UniProt P04637). As to the kind of experiment: TOX21_p53_BLA_p3_ratio: Tox21 HCT-116 p53 Agonism Beta-lactamase Assay, Ratio, Phase 3 (AID 2283596). In a few lines:
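HCT116 p53-bla cells (4000/well) given compound in DMSO (217-fold dilution) after 5 h, incubated 16 h at 37C. CCF4-AM substrate 2 h at room temperature; 460/530 nm emission ratio, gain fitted against DMSO.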

Assay [6] in a line: TOX21_p53_BLA_p4_viability: Viability Assessment in the Tox21 HCT-116 p53 Agonism Beta-lactamase Assay, Phase 4 (AID 2283597).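 Also: hits lower the luminescence signal meaning cytotoxicity.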 In outline:
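Following a 16 h exposure at 37C, the treated HCT116 wells were first read for the FRET ratio. They were then lysed with CellTiter-Glo, and ATP luminescence was recorded after 30 min at room temperature.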

Assay [7] concerns the target Cellular tumor antigen p53 (Homo sapiens) (UniProt P04637). As to the kind of experiment: TOX21_p53_BLA_p5_ratio: Tox21 HCT-116 p53 Agonism Beta-lactamase Assay, Ratio, Phase 5 (AID 2283599). In a few lines: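 HCT-116 p53-bla cells (4000/well) plated 5 h, dosed with compound (217-fold DMSO dilution) for 16 h at 37 C; CCF4-AM substrate 2 h at room temperature. Activity is the 460/530 nm emission ratio (405 nm excitation), fitted in gain-of-signal direction versus DMSO.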

Broadly, the AC50 is the midpoint of the concentration-response curve, whichever way the signal moves.

“And” between values parts separate entries of the source, which are not always exact repeats. Equal values may be shown once. Records with an inconclusive call do not appear. Some compounds were tested as several samples or in several runs, with calls that do not always agree. The source made the active and inactive calls. The calls were made as follows: active = hit-call score of the fitted dose curve at least 0.9, where 1 is the maximum; inconclusive = response in the unintended direction; inactive = score below 0.9.

Cellular tumor antigen p53 (Homo sapiens), sequence (P04637 whole entry, looked up): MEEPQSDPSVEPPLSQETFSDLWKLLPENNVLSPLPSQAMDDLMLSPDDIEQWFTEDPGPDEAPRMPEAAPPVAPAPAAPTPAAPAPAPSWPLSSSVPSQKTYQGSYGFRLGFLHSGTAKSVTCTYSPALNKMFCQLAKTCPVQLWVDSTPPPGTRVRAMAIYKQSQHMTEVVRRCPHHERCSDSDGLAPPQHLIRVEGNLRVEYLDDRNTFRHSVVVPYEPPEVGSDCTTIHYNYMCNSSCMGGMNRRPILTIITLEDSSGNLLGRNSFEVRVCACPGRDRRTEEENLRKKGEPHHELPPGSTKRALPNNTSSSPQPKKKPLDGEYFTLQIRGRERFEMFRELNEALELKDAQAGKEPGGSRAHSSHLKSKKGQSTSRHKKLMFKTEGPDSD

With `C[C@]12CC[C@@H]3c4ccc(O)cc4CC[C@H]3[C@@H]1CC[C@@H]2OC(=O)CCC1CCCC1`, the molecule was called inactive in assay [1], in assay [2], in assay [3], in assay [4], in assay [5] and in assay [6]. In assay [7], the result was inactive.
For `CCCCCCc1ccc(N)cc1`, the molecule was classed as inactive in assay [1], in assay [2], in assay [3], in assay [4], in assay [5] and in assay [6]. The result in assay [7] was inactive.
As to `O=S(=O)(O)c1ccc2cc(O)ccc2c1`, the molecule was classed as inactive in assay [1], in assay [2], in assay [3], in assay [4], in assay [5] and in assay [6]. Besides, the result in assay [7] was inactive.
As for `C=CC(=O)OCC(CO)(COCC(COC(=O)C=C)(COC(=O)C=C)COC(=O)C=C)COC(=O)C=C`, the concentration at half-maximal activity (AC50) in assay [1] is 29.3 µM (active); in assay [2], 4.15 µM (active); in assay [3] it was 78.7 µM (active); in assay [4] it was 3.91 µM (active); in assay [6], 3.32 µM (active); in assay [7] it was 82.5 µM (active). The result in assay [5] was inactive.
Regarding `CCCCCC(C)OC(=O)COc1ccc(Cl)c2cccnc12` (stereo not drawn), the call in assay [1], in assay [2], in assay [3], in assay [4], in assay [5] and in assay [6] was inactive. Besides, the outcome in assay [7] was inactive.
As for `Cc1ccccc1C(OCCN(C)C)c1ccccc1` (stereo not drawn), the molecule was classed as inactive in assay [1], in assay [2], in assay [3], in assay [4], in assay [5] and in assay [6].
Take `CC=O`: the outcome in assay [1] was inactive. For the same molecule, the AC50 is 46.2 µM (active) in assay [2]; 3.17 µM (active) in assay [3]; 86.1 µM (active) in assay [4]; 2.37 µM (active) in assay [5]; 47.9 µM (active) in assay [6]; 30.3 µM (active) in assay [7].
Consider `Oc1ccc(Cc2ccccc2O)cc1`, for which the outcome in assay [1], in assay [2], in assay [3], in assay [4], in assay [5] and in assay [6] was inactive. The result in assay [7] was inactive.
For `Cc1cc(Cc2cc(C)cc(C(C)(C)C)c2O)c(O)c(C(C)(C)C)c1`, the concentration at half-maximal activity (AC50) in assay [1] was 74.7 µM (active); in assay [2], 10.8 µM (active) and 10.5 µM (active); in assay [3], 27.1 µM (active) and 46 µM (active); in assay [4], 19.1 µM (active) and 20.2 µM (active); in assay [5], 44.8 µM (active) and 57.1 µM (active); in assay [6], 12 µM (active) and 19.2 µM (active). Besides, in assay [7], the AC50 was 33.6 µM (active) and 41.4 µM (active).
For the molecule `COc1ccccc1NC(=O)c1cc2ccccc2cc1O`, the call in assay [1], in assay [2], in assay [4], in assay [5], in assay [6] and in assay [7] was inactive. For the same molecule, the AC50 in assay [3] is 14 µM (active).
Turning to `Cc1cc(=O)oc2cc(O)ccc12`, the call in assay [1], in assay [2], in assay [3], in assay [4], in assay [5] and in assay [6] was inactive. In assay [7], the outcome was inactive. Moreover, the half-maximal activity concentration (AC50) in assay [7] is 65 µM (active) and 38.4 µM (active).
With `O=c1cc(-c2ccccc2)oc2ccc3ccccc3c12`, the call in assay [1], in assay [2], in assay [3], in assay [4], in assay [5] and in assay [6] was inactive. For the same molecule, the result in assay [7] was inactive.
Take `O=C(Nc1ccc(Cl)c(Cl)c1)c1cc(Cl)cc(Cl)c1O`: the AC50 was 43.1 µM (active) in assay [1]; 0.558 µM (active) in assay [2]; 0.354 µM (active) in assay [3]; 0.989 µM (active) in assay [4]; 0.434 µM (active) in assay [5]; 0.671 µM (active) in assay [6]. For the same molecule, in assay [7], the AC50 is 1.45 µM (active).
In the case of `CC(O)COc1ccccc1` (stereo not drawn), the call in assay [1], in assay [2], in assay [3], in assay [4], in assay [5] and in assay [7] was inactive.
Consider `Nc1ccc(O)c(C(=O)O)c1`, for which the molecule was called inactive in assay [1], in assay [2], in assay [3], in assay [4], in assay [5] and in assay [6]. For the same molecule, in assay [7], the result was inactive. Besides, in assay [7], the AC50 was 71.9 µM (active).
As to `CNNCc1ccc(C(=O)NC(C)C)cc1`, the result in assay [1], in assay [2], in assay [3], in assay [4], in assay [5] and in assay [6] was inactive. Besides, in assay [7], the result was inactive.
Regarding `NS(=O)(=O)O`, the molecule was classed as inactive in assay [1], in assay [2], in assay [3], in assay [4], in assay [5] and in assay [7].
Take `c1cnc2c(c1)ccc1cccnc12`: the call in assay [1], in assay [2], in assay [3], in assay [4], in assay [5] and in assay [7] was inactive. The AC50 in assay [3] is 38.3 µM (active); in assay [6], 41.8 µM (active).
For `O=C1OC(=O)c2cc(-c3ccc4c(c3)C(=O)OC4=O)ccc21`, the result in assay [1], in assay [2], in assay [3], in assay [4], in assay [5] and in assay [6] was inactive. Also, the result in assay [7] was inactive.
